Reference: PubChem BioAssay (NCATS)
Inconclusive results are not listed. Active and inactive are the calls of the source. Unless noted, calls come from the whole dose curve; as a rule, active = well fitted curve in the direction sought with a large enough effect; inconclusive = small, poorly fitted or top-dose-only effect, or another doubt; inactive = no such curve, though single readings can be large; an effect the other way counts as inactive or inconclusive.

Legend:
[1] = Confirmatory screen GU Rhodamine qHTS for Zika virus inhibitors qHTS (AID 1347157); note: nearly all actives have a fitted effect of over 70% in size; note: potency is the fitted concentration of half-maximal effect;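 for activity change, negative = inhibition: plate controls were no-inhibitor wells for no effect and no-enzyme wells for full effect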
Procedure, shortened: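 Percent inhibition came from the 15-min rise in Rhodamine110 fluorescence (1.5 microM substrate, ~15% conversion), normalized to no-inhibitor and no-enzyme wells and Hill-fitted. Unlinked protease, 25 nM, pH 8.0 Tris buffer; compounds up to 114 microM, 15-min preincubation.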

[2] = Confirmatory screen NINDS Rhodamine qHTS for Zika virus inhibitors (AID 1347161); note: nearly all actives have a fitted effect of over 60% in size; note: potency is the fitted concentration of half-maximal effect;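 for activity change, negative = inhibition: purified Zika NS2B-NS3 protease with linked NS2B cofactor domain and Rhodamine110 peptide substrate; plate controls were no-inhibitor control for no effect and no-enzyme control for full effect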
Procedure, shortened: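 Percent inhibition, normalized to uninhibited and enzyme-free controls, is fitted to a 4-parameter Hill equation. Fluorescence change comes from a 15-min cleavage of 1.5 microM bis-peptide Rhodamine110 substrate by 25 nM linked NS2B-NS3 at room temperature.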

[3] = ZIKV-mCherry secondary qHTS for Zika virus inhibitors (AID 1347158); note: top concentration of the series differs between compounds
Procedure, shortened: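 Compounds were tested in Vero monkey kidney cells infected with recombinant mCherry-expressing Zika virus at MOI 1 for 48-72 h at 37 °C. Fixed cells were nuclear-stained and imaged, and infection rate was taken as the fraction of mCherry-positive cells.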

[4] = test system: Zika virus NS2B-NS3 protease (linked); experiment: 384 well plate NINDS AMC confirmatory qHTS for Zika virus inhibitors (AID 1347163); note: nearly all actives have a fitted effect of over 50% in size; note: potency is the fitted concentration of half-maximal effect;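 for activity change, negative = inhibition: linked protease at 5 30 or 60 nM final depending on run; fluorescence of AMC released from Ac-VKTGKR-AMC peptide cleaved by the protease; top concentration of the series differs between compounds; 0% = no-inhibitor control and -100% = no-enzyme control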
Procedure, shortened: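 Fluorescence at 355/460 nm was read after 25 minutes of cleavage of 30 microM Ac-VKTGKR-AMC at room temperature, in the dark. Before substrate addition, compounds (up to 1 mM final) sat ~15 minutes with 5, 30 or 60 nM linked protease. Signals were normalized to no-enzyme and no-inhibitor wells.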

[5] = Tertiary RLuc qRT-PCR qHTS assay for Zika virus inhibitors (AID 1347169); note: top concentration of the series differs between compounds; % is set by controls: 0 for no effect and ±100 for the full control effect; nearly all actives have a fitted effect of over 55% in size
Procedure, shortened: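 Vero, 1,000 cells/well, o/n 37 C; cpd pinned in DMSO; ZIKV-RLuc Cambodian, MOI 1-2, 48-72 h 37 C; live-cell RLuc substrate, lum read at 1-1.5 h.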

[6] = target: Cytochrome P450 3A4 (Homo sapiens) (UniProt P08684); experiment: qHTS Assay for Inhibitors and Substrates of Cytochrome P450 3A4 (AID 884); note: potency is the fitted concentration of half-maximal effect; nearly all actives have a fitted effect of over 50% in size
Chain of Cytochrome P450 3A4 (Homo sapiens) (P08684 whole entry, looked up): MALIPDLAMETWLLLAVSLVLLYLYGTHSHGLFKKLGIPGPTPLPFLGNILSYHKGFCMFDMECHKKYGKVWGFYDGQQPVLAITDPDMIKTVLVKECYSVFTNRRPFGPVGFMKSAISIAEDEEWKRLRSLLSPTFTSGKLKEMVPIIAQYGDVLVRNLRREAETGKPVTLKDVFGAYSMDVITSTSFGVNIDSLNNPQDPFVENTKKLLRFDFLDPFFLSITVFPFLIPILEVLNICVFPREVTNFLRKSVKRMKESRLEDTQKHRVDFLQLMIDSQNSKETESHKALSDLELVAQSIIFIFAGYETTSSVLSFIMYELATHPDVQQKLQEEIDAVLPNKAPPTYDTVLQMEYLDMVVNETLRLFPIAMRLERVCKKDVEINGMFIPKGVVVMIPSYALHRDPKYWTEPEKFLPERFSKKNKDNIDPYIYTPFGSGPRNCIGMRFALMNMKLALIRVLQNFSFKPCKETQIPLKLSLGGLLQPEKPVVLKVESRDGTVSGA
Procedure, shortened: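 Luminescent readout of luciferin produced by CYP3A4 (20 nM) dealkylation of Luciferin-PPXE, 25 uM (its KM). NADPH-driven reaction ran 60 min at RT after 10 min compound preincubation; data scaled to 57 uM ketoconazole as 100% inhibition.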

[7] = target: Cytochrome P450 3A4 (Homo sapiens) (UniProt P08684); experiment: qHTS Assay for Activators of Cytochrome P450 3A4 (AID 885); note: nearly all actives have a fitted effect of over 65% in size
Procedure, shortened: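 Human CYP3A4 dealkylates Luciferin-PPXE to luciferin, which luciferase detection converts to light. Substrate was at its KM (25uM), buffer 200mM KPO4, reaction 60 min at RT.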

[8] = Confirmation and Secondary Assay for Modulators of Hemoglobin Beta Chain Splicing at IVS2 654 locus (AID 910);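 note: HeLa cells stably carrying EGFP split by mutant beta-globin IVS2-654 intron; per-well total GFP intensity by laser scanning cytometry after 2-day treatment; % of control where 0% means no effect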
Procedure, shortened: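 Readout: per-well total peak green fluorescence (488 nm ex, 500–520 nm em) from objects 5–250 µm, reflecting correct splicing of an EGFP-654 reporter. Compounds were applied for 2 days at 37 °C to overnight-plated HeLa EGFP-654 cells; controls were DMSO and 500 nM IVS2-654 PNA.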

[9] = Confirmation and Secondary Assay for Modulators of Hemoglobin Beta Chain Splicing at IVS2 705 locus (AID 930);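 note: HeLa cells stably expressing the EGFP-705 splicing reporter; GFP fluorescence per well restored by corrected splicing of the IVS2-705 intron in EGFP; % of control where 0% means no effect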
Procedure, shortened: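 Fluorescence gain (488 nm laser, 500-520 nm PMT) reflects restored correct splicing of a mutant IVS2-705 intron inside EGFP in stably transfected HeLa cells after 2-day compound treatment.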

[10] = qHTS Assay for Lipid Storage Modulators (AID 1519; calls by dose curve; for activity change, negative = inhibition: % is set by controls: 0 for no effect and ±100 for the full control effect); details: Drosophila S3 cells, BODIPY lipid droplet/cell ratio, laser cytometry, cells loaded with oleic acid
Procedure, shortened: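 Cells seeded at 5,000 per well were treated with compounds over a concentration series and loaded with oleic acid (400 uM, as added). Lipid droplet fluorescence (488 nm excitation, 500-530 nm channel) was read by laser-scanning cytometry and normalized to 20 uM Triacsin C.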

[11] = target: Ubiquitin carboxyl-terminal hydrolase 1 (Homo sapiens) (UniProt O94782); experiment: Inhibitors of USP1/UAF1: Pilot qHTS (AID 504865); note: potency is the fitted concentration of half-maximal effect; nearly all actives have a fitted effect of over 35% in size
Chain of Ubiquitin carboxyl-terminal hydrolase 1 (Homo sapiens) (O94782 whole entry, looked up): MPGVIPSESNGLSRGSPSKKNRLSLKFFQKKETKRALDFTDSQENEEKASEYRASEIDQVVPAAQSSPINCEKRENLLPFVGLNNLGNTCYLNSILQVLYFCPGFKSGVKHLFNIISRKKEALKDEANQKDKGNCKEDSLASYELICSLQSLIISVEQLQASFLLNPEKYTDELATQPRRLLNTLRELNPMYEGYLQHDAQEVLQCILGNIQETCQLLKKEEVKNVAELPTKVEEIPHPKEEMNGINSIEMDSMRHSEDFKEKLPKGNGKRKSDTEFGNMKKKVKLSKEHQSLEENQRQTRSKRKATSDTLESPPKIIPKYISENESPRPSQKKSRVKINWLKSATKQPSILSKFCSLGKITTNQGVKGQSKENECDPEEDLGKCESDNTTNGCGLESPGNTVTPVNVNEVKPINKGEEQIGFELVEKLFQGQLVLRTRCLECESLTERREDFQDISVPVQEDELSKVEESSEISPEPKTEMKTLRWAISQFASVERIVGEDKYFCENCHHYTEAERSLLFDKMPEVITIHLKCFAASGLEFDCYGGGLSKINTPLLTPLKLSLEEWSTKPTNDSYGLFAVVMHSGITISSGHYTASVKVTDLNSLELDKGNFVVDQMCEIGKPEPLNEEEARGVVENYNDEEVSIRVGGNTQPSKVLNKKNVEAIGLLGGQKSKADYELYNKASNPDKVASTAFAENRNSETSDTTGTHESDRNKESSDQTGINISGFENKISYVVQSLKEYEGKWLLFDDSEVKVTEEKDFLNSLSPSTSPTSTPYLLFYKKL
Procedure, shortened: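 In 50mM HEPES pH 7.8 containing 0.5mM EDTA, 1mM TCEP, 0.1 mg/ml BSA and 0.01% Tween-20, 1nM USP1/UAF1 is exposed to compound for 15 min, then Ub-Rho (150nM final) is added and fluorescence is read over time.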

[12] = test system: Zika virus NS2B-NS3 protease (linked construct); experiment: 384 well plate NINDS Rhodamine confirmatory qHTS for Zika virus inhibitors (AID 1347164);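 note: fluorescence from protease cleavage of Ac-LKRR-rhodamine 110 substrate; top concentration of the series differs between compounds; plate controls were no-inhibitor control for no effect and no-enzyme control for full effect; nearly all actives have a fitted effect of over 65% in size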
Procedure, shortened: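 Enzyme (final 5/30/60 nM) + cpd (DMSO), ~15 min; add Ac-LKRR-Rd 10 microM final; 25 min RT, dark; FI ex 485/em 538; normalized to no-enzyme, no-inhibitor ctrls; aprotinin intraplate ctrl.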

[13] = target: Rap guanine nucleotide exchange factor 3 (Homo sapiens) (UniProt O95398); experiment: Confirmatory qHTS for antagonist of cAMP-regulated guanine nucleotide exchange factor 3 (EPAC1) (AID 1645880);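 note: plate controls were DMSO only for no effect and full effect of the ATA control for full effect; nearly all actives have a fitted effect of over 55% in size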
Chain of Rap guanine nucleotide exchange factor 3 (Homo sapiens) (O95398 whole entry, looked up): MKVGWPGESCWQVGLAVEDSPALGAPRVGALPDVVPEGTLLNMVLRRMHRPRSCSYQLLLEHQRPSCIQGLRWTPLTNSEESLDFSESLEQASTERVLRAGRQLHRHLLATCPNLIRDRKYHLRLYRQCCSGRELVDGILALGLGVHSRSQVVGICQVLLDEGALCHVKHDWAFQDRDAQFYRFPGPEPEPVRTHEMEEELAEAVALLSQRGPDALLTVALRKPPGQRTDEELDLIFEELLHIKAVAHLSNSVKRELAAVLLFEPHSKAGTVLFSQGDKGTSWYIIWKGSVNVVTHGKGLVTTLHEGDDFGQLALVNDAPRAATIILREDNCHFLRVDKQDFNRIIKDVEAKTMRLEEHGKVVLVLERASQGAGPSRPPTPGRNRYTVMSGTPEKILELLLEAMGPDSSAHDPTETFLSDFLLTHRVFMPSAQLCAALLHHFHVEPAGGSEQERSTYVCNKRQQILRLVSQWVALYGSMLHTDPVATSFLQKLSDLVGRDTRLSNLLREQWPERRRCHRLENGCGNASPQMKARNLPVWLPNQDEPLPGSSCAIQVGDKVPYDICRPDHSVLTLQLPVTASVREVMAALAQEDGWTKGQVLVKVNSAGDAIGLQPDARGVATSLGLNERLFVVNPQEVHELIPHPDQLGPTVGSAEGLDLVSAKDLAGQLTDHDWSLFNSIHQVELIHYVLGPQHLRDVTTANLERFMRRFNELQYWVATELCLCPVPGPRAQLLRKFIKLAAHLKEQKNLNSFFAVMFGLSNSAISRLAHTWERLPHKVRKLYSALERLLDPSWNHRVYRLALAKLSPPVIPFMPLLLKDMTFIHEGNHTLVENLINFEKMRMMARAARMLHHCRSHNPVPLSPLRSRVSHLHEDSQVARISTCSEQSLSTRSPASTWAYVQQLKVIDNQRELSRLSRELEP
Procedure, shortened: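 Released BODIPY-GDP fluoresces less than Rap1-bound BODIPY-GDP; the signal is followed at 480/540 nm at 5-min intervals over 30 min, after 5 min at room temperature. Reactions contain 100 nM EPAC1, 250 nM RAP1B-BODIPY-GDP and 50 uM GDP; results are normalized to ATA and DMSO.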

[14] = target: Rap guanine nucleotide exchange factor 3 (Homo sapiens) (UniProt O95398); experiment: Confirmatory qHTS for agonist of cAMP-regulated guanine nucleotide exchange factor 3 (EPAC1) (AID 1645881);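 note: EPAC1 catalysed release of BODIPY-GDP from Rap1B seen as fluorescence loss; 100% = effect of cAMP agonist control; nearly all actives have a fitted effect of over 75% in size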
[15] = target: Rap guanine nucleotide exchange factor 4 (Homo sapiens) (UniProt Q8WZA2); experiment: Confirmatory qHTS for antagonist of cAMP-regulated guanine nucleotide exchange factor 4 (EPAC2) (AID 1645885); note: % is set by controls: 0 for no effect and ±100 for the full control effect; nearly all actives have a fitted effect of over 25% in size
Chain of Rap guanine nucleotide exchange factor 4 (Homo sapiens) (Q8WZA2 whole entry, looked up): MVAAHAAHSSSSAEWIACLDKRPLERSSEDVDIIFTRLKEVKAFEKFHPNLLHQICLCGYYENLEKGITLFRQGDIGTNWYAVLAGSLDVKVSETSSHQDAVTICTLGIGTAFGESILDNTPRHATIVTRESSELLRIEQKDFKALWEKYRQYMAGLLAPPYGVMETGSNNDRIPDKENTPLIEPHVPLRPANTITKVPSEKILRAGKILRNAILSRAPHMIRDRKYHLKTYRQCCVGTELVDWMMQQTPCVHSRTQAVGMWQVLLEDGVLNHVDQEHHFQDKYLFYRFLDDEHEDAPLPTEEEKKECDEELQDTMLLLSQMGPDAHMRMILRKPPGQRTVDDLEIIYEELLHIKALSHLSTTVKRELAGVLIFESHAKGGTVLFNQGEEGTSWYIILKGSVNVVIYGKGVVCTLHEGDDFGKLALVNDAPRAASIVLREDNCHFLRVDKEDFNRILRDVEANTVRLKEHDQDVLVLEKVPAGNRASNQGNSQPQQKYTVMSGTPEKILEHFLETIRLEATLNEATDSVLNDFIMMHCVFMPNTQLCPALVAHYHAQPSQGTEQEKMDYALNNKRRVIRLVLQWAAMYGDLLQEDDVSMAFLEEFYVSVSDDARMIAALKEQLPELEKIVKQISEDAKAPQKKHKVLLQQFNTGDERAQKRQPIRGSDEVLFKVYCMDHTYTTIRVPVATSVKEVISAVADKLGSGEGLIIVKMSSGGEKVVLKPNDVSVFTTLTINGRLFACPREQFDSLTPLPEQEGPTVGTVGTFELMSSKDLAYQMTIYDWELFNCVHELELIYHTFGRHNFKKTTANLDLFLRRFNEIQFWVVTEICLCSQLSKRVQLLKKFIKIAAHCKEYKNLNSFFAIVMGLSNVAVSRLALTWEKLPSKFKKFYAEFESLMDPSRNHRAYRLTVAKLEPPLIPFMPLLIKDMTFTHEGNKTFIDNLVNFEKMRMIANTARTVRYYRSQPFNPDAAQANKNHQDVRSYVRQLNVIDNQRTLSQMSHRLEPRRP

[16] = target: Rap guanine nucleotide exchange factor 3 (Homo sapiens) (UniProt O95398); experiment: Counterscreen qHTS for antagonist of cAMP-regulated guanine nucleotide exchange factor 3 (EPAC1) (AID 1645888); note: % of control where 0% means no effect
Procedure, shortened: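 Rap1B-BODIPY-GDP 250 nM + GDP 50 uM; cpds 7-pt, final 9.74 nM–152 uM (activator mode) or from 7.32 nM upwards (inhibitor mode); RT; FI 480/540 nm at 5 and 30 min, then ± cAMP, reread.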

Cc1c(Cl)cccc1NC(=O)CSc1ncccc1C(=O)Oc1ccccc1Cl
inactive: Potency [1] | Potency [2]

O=c1oc2cc(O)ccc2cc1-c1nc(-c2ccc(Cl)c(Cl)c2)cs1
active: Potency [1] 11.2 µM
inactive: Potency [3] | Potency [4] | Potency [5]

O=c1c(O)cc(C2Oc3cc(O)cc(O)c3CC2O)cc2c(C3Oc4cc(O)cc(O)c4CC3O)cc(O)c(O)c12 (stereo not drawn)
13.9%: max response ([10]; measured here: cell count channel max response)
active: Potency [6] 15.8 µM | Potency [11] 35.5 µM | Potency [1] 12.6 µM | Potency [2] 20 µM | Potency [4] 7.94 µM
27.3%: max response ([10]; measured here: lipid channel max response)
inactive: Potency [7] | outcome [8] | outcome [9] | activity change, negative = inhibition ([10]; at 57.5 µM (top of the series)) 11.1% | Potency [3] | Potency [12]

O=C(O)c1ccc(NS(=O)(=O)c2ccc(Cl)c(C(=O)Nc3ccccc3)c2)cc1
inactive: Potency [1] | Potency [2] | Potency [5]

O=C(Nc1ccccc1C(=O)OCc1cc(=O)n2c3c(sc2n1)CCCC3)c1ccc(F)cc1
inactive: Potency [1] | Potency [5] | Potency [13] | outcome [14] | activity change, negative = inhibition [15] -5.61% [at 12.7 µM] | outcome [16]
